Inconclusive results are not listed. The source made the active and inactive calls. Rule for the calls, unless noted: active = hit-call score of the fitted dose curve at least 0.9, where 1 is the maximum; inconclusive = response in the unintended direction; inactive = score below 0.9.

Test [1] can be described thus: CCTE_Deisenroth_AIME_384WELL_CTox_Active: Cytotoxicity Assessment (CTOX) in CCTE's 384-well Estrogen Receptor Transactivation Assay with AIME metabolic competence (metabolism positive), Deisenroth Lab (AID 2284037).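 Note: chemicals first conditioned 2 h by alginate-bound induced rat liver S9 before cells; activity means signal loss indicating cell death.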 An outline of the steps: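 Chemicals pre-incubated 2 hours with alginate-immobilised phenobarbital/beta-naphthoflavone-induced male Sprague Dawley rat liver S9, then conditioned medium applied 24 hour to VM7Luc4E2 cells. Viability by fluorogenic protease substrate; 10-point series 0.002 - 200 uM.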

Test [2] can be described thus: CCTE_Deisenroth_AIME_384WELL_CTox_Inactive: Cytotoxicity Assessment (CTOX) in CCTE's 384-well Estrogen Receptor Transactivation Assay without AIME metabolic competence (metabolism negative), Deisenroth Lab (AID 2284039).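 Note: cell viability via live-cell protease substrate cleaved to fluorescent probe; cells exposed 24 h to medium preincubated 2 h with alginate-water beads without S9; loss of fluorescence signal means loss of viability.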 An outline of the steps: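 VM7Luc4E2 cells, metabolism-negative arm: test chemicals (0.002–200 uM, 10 points) pre-incubated 2 h with alginate-water microspheres, then medium transferred to cells for 24 h. Viability read as protease-substrate cleavage to fluorescent probe; loss-of-signal, bidirectional fitting.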

Test [3] can be described thus: CCTE_Shafer_MEA_dev_firing_rate_mean: CCTE's Neural Network Formation Assay for Mean Firing Rate, Shafer Lab (AID 2284031; active = hit-call score of the fitted dose curve at least 0.9, where 1 is the maximum; inactive = score below 0.9). An outline of the steps:
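Extracellular spike frequency, AUC over DIV 5–12 recordings, in rat cortical neuron MEA cultures dosed from plating; loss direction vs DMSO.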

A short description of test [4]: CCTE_Shafer_MEA_dev_per_burst_spike_percent: CCTE's Neural Network Formation Assay for Percent of Spikes in a Burst, Shafer Lab (AID 2284032; active = hit-call score of the fitted dose curve at least 0.9, where 1 is the maximum; inactive = score below 0.9;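 for AC50: fitted as a decrease in burst spike percentage below DMSO baseline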). The gist of the method:
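Value is trapezoidal AUC over recordings on days 5, 7, 9 and 12 of the well-mean fraction of spikes falling in single-electrode bursts; rat cortical cultures exposed continuously from plating, treatment renewed DIV 5 and 9, fitted downward against DMSO.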

A short description of test [5]: CCTE_Shafer_MEA_dev_active_electrodes_number: CCTE's Neural Network Formation Assay for Number of Active Electrodes, Shafer Lab (AID 2284040).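 For AC50: potency for loss of active electrodes versus DMSO so lower counts are hits.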 The gist of the method: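 Developing rat cortical networks on MEAs, exposed DIV 0–12. Value is the AUC of active-electrode counts (≥5 spikes/min) from days 5, 7, 9, 12, relative to DMSO.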
Test [6] in a line: CCTE_Shafer_MEA_dev_burst_rate: CCTE's Neural Network Formation Assay for Burst Rate, Shafer Lab (AID 2284042; active = hit-call score of the fitted dose curve at least 0.9, where 1 is the maximum; inactive = score below 0.9). The gist of the method:
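Primary rat cortical neurons on PEI-coated 48-well MEA plates (laminin added with cells at plating) (16 electrodes/well), exposed from plating to day 12, dosing renewed at DIV 5 and 9. Burst rate averaged over active electrodes, recorded DIV 5, 7, 9, 12, summarized as AUC; loss versus DMSO.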

A short description of test [7]: CCTE_Shafer_MEA_dev_bursting_electrodes_number: CCTE's Neural Network Formation Assay for Number of Bursting Electrodes, Shafer Lab (AID 2284043).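 For AC50: potency is for loss of bursting electrodes relative to DMSO.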 The gist of the method: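 Rat cortical primary neurons, 48-well MEA, 16 electrodes/well; dosing DIV 0–12, re-dosed with full media change DIV 5, 9. Recordings DIV 5/7/9/12, AxIS adaptive spike detector; bursting electrode = ≥1 burst/2 min. AUC across days; loss of signal vs DMSO.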

In test [8] the target is Estrogen receptor (Homo sapiens) (UniProt P03372). Kind of test: CCTE_Deisenroth_AIME_384WELL_LUC_Active: CCTE's 384-well Estrogen Receptor Transactivation Assay with AIME metabolic competence (ERTA luciferase; metabolism positive), Deisenroth Lab (AID 2284030). An outline of the steps:
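In this metabolism-positive format, a 2-hour exposure to alginate-immobilized rat S9 precedes a 24 hour luciferase transactivation readout in VM7Luc4E2 cells. Dosing spans 10 concentrations from 0.002 to 200 uM.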

The target is the same in test [9]. Kind of test: CCTE_Deisenroth_AIME_384WELL_LUC_Inactive: CCTE's 384-well Estrogen Receptor Transactivation Assay without AIME metabolic competence (ERTA luciferase; metabolism negative), Deisenroth Lab (AID 2284038).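 Note: VM7Luc4E2 breast cells given medium preincubated 2 h with S9-free microspheres; hits raise estrogen receptor luciferase signal so potencies reflect agonists.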 The gist of the method:
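Metabolism-negative mode: AIME lids stamped in alginate-water, no hepatic S9. 2 h chemical incubation → medium onto VM7Luc4E2 ERTA, 24 h. Readout luciferase luminescence; gain-of-signal fit vs 17beta-estradiol. Conc. 0.002 - 200 uM.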

Test [10] has the same target. Briefly: CCTE_Deisenroth_AIME_384WELL_LUC_Shift: CCTE's 384-well Estrogen Receptor Transactivation Assay with AIME metabolic competence data shift (ERTA luciferase; difference in metabolism positive and negative), Deisenroth Lab (AID 2284041; active = hit-call score of the fitted dose curve at least 0.9, where 1 is the maximum; inactive = score below 0.9;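 note: shift is response with S9 minus without S9 so positive means metabolism raised ER signal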). The gist of the method: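 Chemicals (0.002–200 uM, 10 points) pre-incubated 2 h with alginate-encapsulated induced male Sprague Dawley rat liver S9 or S9-free, then medium applied 24 h to VM7Luc4E2 cells; luciferase. Endpoint is per-concentration difference, S9-positive minus negative.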

Estrogen receptor (Homo sapiens), sequence (P03372 whole entry, looked up): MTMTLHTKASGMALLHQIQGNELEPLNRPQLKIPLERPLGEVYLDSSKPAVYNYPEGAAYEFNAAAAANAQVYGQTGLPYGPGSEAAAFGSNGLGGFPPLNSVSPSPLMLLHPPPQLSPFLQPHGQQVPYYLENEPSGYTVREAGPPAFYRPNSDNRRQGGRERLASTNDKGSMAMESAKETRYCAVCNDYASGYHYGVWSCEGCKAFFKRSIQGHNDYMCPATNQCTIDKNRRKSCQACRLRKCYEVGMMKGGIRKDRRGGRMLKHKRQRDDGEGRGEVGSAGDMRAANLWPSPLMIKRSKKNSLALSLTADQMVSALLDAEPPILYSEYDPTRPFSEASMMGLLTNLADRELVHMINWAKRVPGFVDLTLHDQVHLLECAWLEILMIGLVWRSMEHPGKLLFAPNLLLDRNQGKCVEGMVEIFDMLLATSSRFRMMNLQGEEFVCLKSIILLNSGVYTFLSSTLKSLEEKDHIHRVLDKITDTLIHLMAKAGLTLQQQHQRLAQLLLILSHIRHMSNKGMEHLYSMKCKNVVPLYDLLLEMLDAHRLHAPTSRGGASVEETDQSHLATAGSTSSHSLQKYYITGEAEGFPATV

Regarding `CCOCCOCCOCCO`, the call in test [1] and in test [2] was inactive.

Regarding `Cc1c(-c2cccnc2)c2ccccc2n1CCCCC(=O)O`, the compound was called inactive in test [1].

In the case of `NC(=O)NO`, the call in [3], in test [4], in test [5], in test [6] and in [7] was inactive.

Take `COCCOCCOCCOC`: the outcome in test [1] and in test [2] was inactive.

In the case of `CC(C)CCO`, the result in [8], in test [9], in test [2] and in test [10] was inactive.

As to `CC(C)c1cccc(C(C)C)c1N1C(=O)c2ccc(O)cc2C1=O`, the compound was classed as inactive in test [1] and in test [2].

Turning to `CCCC(=O)OCC`, the compound was called inactive in test [8], in test [9] and in [10].

Consider `Nc1cccc(N)c1`, for which the compound was called inactive in [2].

For the compound `CCN(C(=O)c1cc(C)cc(OC[C@H](C)Nc2ccncc2)c1)C(C)C`, the call in [1] and in test [2] was inactive.

With `CC(C)CCCCCCCOC(=O)CCCCC(=O)OCCCCCCCC(C)C`, the compound was called inactive in [1].

For the compound `CC(=O)OCCC(C)C`, the compound was classed as inactive in [1] and in [2].

Regarding `Nc1nc2ncc(CNc3ccc(C(=O)N[C@@H](CCC(=O)O)C(=O)O)cc3)nc2c(=O)[nH]1`, the compound was classed as inactive in [3], in test [4], in test [5], in test [6] and in test [7].

With `O=c1[nH]c2ccc(S(=O)CCN3CCC(Cc4ccc(F)cc4)CC3)cc2o1` (stereo unspecified), the result in test [8], in [9] and in test [10] was inactive.

For `CC1=CC(=O)CC(C)(C)C1`, the result in test [1] and in test [2] was inactive.

One may read the AC50 as the midpoint of the concentration-response curve, whichever way the signal moves. Turning to `CNCc1ccc(NC(=O)c2c[nH]c3c2C(=O)CCC3)cc1`, the compound was called inactive in test [3], in test [1], in [2] and in [6]. The half-maximal activity concentration (AC50) in [4], in test [5] and in test [7] was 1980 nM (active) throughout.

`C=CC(=C)CCC=C(C)C`: the compound was classed as inactive in [8], in test [9] and in test [10].

For the compound `CC(C)=CCC/C(C)=C\CO`, the outcome in [1] and in test [2] was inactive.

Regarding `Cc1ccc(O)cc1`, the result in test [1] was inactive.

For `O=C1CCC(N2C(=O)c3ccccc3C2=O)C(=O)N1` (stereo unspecified), the compound was classed as inactive in test [3], in test [4], in [5], in test [6] and in test [7].

Take `CC[C@H](C)C(=O)O[C@H]1C[C@@H](C)C=C2C=C[C@H](C)[C@H](CC[C@@H]3C[C@@H](O)CC(=O)O3)[C@H]21`: the compound was called inactive in test [3] and in [6]. For the same compound, the AC50 in test [4] is 10000 nM (active); in test [5], 1760 nM (active); in test [7] it was 1910 nM (active).

For `Oc1ccc2c(c1)-c1ccccc1C2`, in [1], the outcome was inactive. Moreover, the AC50 in test [2] is 156000 nM (active).

With `Cc1ccc(N)cc1O`, the call in test [8], in [9], in test [2] and in [10] was inactive.

`COCCOc1cc2cc(C(=O)NC3CCN(C(C)C)CC3)n(CC(=O)Nc3ccc(Cl)cn3)c2cn1`: the compound was called inactive in test [1] and in [2].

On to `COc1ccc(-n2nc(C(F)F)cc2-c2ccc(S(C)=O)cc2)cc1` (stereo unspecified), for which the result in test [3], in [4] and in test [6] was inactive. The AC50 in [5] and in test [7] was 10000 nM (active) throughout.

For the origin of these results see PubChem BioAssay (EPA / NIEHS).
